Measurements as given in PubChem BioAssay AID1159580 (chemical genetic matrix, 2015).
“And” between values parts separate entries of the source, which are not always exact repeats. Identical values can stand only once. About 2,000 (36%) of roughly 5,500 compounds were called active. Inconclusive results (about 18%) are left out. Cut-off read from the data, not from the text of the source: active = normalized growth mostly below about 0.91 (no sharp cut-off); inconclusive = no clear call, values can overlap the other calls; inactive = mostly above about 0.92. The list shows a part of the results.

Test: chemical genetic growth profiling, strain panel (AID 1159580);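 note: tested at 20 µM; growth read once vehicle control cultures reached saturation at 30 °C; 1 = growth at the plate median or of vehicle wells; lower values mean less growth of the strain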
Conditions: S. cerevisiae deletion strains, growth OD

Measured: normalized growth

COc1cccc(OC)c1C(=O)N[C@@H]1C(=O)N2[C@@H]1SC(C)(C)[C@@H]2C(=O)O
inactive: locus YAL013W, strain DEP1, stronger effect = lower value 0.994 | locus YAL021C, strain ccr4, stronger effect = lower value 1.01 | locus YAL026C, strain drs2, stronger effect = lower value 1.01 | locus YAL030W, strain snc1, stronger effect = lower value 0.997 | locus YBL061C, strain skt5, stronger effect = lower value 0.998 | locus YBR009C, strain hhf1, stronger effect = lower value 0.997 | locus YBR021W, strain FUR4, stronger effect = lower value 1.01 | locus YBR023C, strain chs3, stronger effect = lower value 0.988 | locus YBR171W, strain sec66, stronger effect = lower value 0.987 | locus YBR229C, strain ROT2, stronger effect = lower value 1.01 | locus YBR231C, strain swc5, stronger effect = lower value 0.984 | locus YBR279W, strain paf1, stronger effect = lower value 1 | locus YCL011C, strain gbp2, stronger effect = lower value 1.01 | locus YCL016C, strain dcc1, stronger effect = lower value 1 | locus YCL029C, strain bik1, stronger effect = lower value 0.99 | locus YCL069W, strain vba3, stronger effect = lower value 1 | locus YCR088W, strain abp1, stronger effect = lower value 0.996 | locus YDL005C, strain med2, stronger effect = lower value 0.991 | locus YDL035C, strain GPR1, stronger effect = lower value 1 | locus YDL040C, strain nat1, stronger effect = lower value 0.995 | locus YDL074C, strain BRE1, stronger effect = lower value 1.03 | locus YDL101C, strain DUN1, stronger effect = lower value 1 | locus YDL134C, strain PPH21, stronger effect = lower value 1.01 | locus YDL185W, strain tfp1, stronger effect = lower value 0.967 | locus YDL192W, strain arf1, stronger effect = lower value 0.988 | locus YDR001C, strain nth1, stronger effect = lower value 1 | locus YDR069C, strain doa4, stronger effect = lower value 1.01 | locus YDR101C, strain arx1, stronger effect = lower value 0.997 | locus YDR137W, strain rgp1, stronger effect = lower value 1.03 | locus YDR150W, strain NUM1, stronger effect = lower value 0.983 | locus YDR159W, strain sac3, stronger effect = lower value 0.988 | locus YDR162C, strain NBP2, stronger effect = lower value 0.979 | locus YDR195W, strain ref2 0.979 | locus YDR297W, strain sur2, stronger effect = lower value 1 | locus YDR318W, strain mcm21, stronger effect = lower value 0.987 | locus YDR334W, strain swr1, stronger effect = lower value 0.995 | locus YDR335W, strain msn5, stronger effect = lower value 0.998 | locus YDR388W, stronger effect = lower value 1 | locus YDR392W, strain spt3, stronger effect = lower value 0.998 | locus YDR502C, strain sam2, stronger effect = lower value 0.995 | locus YEL003W, strain gim4, stronger effect = lower value 1 | locus YEL037C, strain rad23, stronger effect = lower value 0.997 | locus YEL061C, strain CIN8 (second series), stronger effect = lower value 0.996 | locus YEL061C, strain CIN8, stronger effect = lower value 0.986 | locus YER015W, strain faa2, stronger effect = lower value 1 | locus YER016W, strain bim1, stronger effect = lower value 0.997 | locus YER110C, stronger effect = lower value 0.991 | locus YER111C, strain swi4, stronger effect = lower value 0.995 | locus YER155C, strain BEM2 (second series), stronger effect = lower value 0.966 | locus YER155C, strain BEM2, stronger effect = lower value 1.01 | locus YER167W, strain BCK2, stronger effect = lower value 0.999 | locus YFR010W, strain ubp6, stronger effect = lower value 0.989 | locus YGL078C, strain dbp3, stronger effect = lower value 0.991 | locus YGL086W, strain mad1, stronger effect = lower value 0.994 | locus YGL167C, strain pmr1, stronger effect = lower value 0.99 | locus YGL173C, strain kem1, stronger effect = lower value 0.977 | locus YGL227W, strain vid30, stronger effect = lower value 0.992 | locus YGL240W, strain doc1, stronger effect = lower value 1 | locus YGL248W, strain PDE1, stronger effect = lower value 1.01 | locus YGL253W, strain hxk2, stronger effect = lower value 1.01 | locus YGR078C, strain PAC10, stronger effect = lower value 1 | locus YGR135W, strain pre9, stronger effect = lower value 1 | locus YGR229C, strain SMI1, stronger effect = lower value 1.02 | locus YGR252W, strain gcn5, stronger effect = lower value 1.05 | locus YHR013C, strain ard1, stronger effect = lower value 1.01 | locus YHR027C, strain rpn1, stronger effect = lower value 1 | locus YHR030C, strain SLT2, stronger effect = lower value 0.993 and 1.03 | locus YHR079C, strain IRE1 (second series), stronger effect = lower value 0.991 | locus YHR079C, strain IRE1, stronger effect = lower value 1.01 | locus YHR094C, strain hxt1, stronger effect = lower value 0.982 | locus YHR129C, strain ARP1, stronger effect = lower value 1 | locus YHR142W, strain chs7, stronger effect = lower value 0.98 | locus YHR200W, strain rpn10, stronger effect = lower value 0.98 | locus YIL066C, strain RNR3, stronger effect = lower value 1.01 | locus YIL073C, strain SPO22, stronger effect = lower value 0.991 | locus YIL125W, strain kgd1, stronger effect = lower value 0.988 | locus YIR030C, strain dcg1, stronger effect = lower value 0.992 | locus YJL092W, strain hpr5, stronger effect = lower value 0.987 | locus YJL095W, strain BCK1 (second series), stronger effect = lower value 0.998 | locus YJL095W, strain BCK1, stronger effect = lower value 1.01 and 1.02 | locus YJL115W, strain asf1, stronger effect = lower value 0.999 | locus YJL129C, strain trk1, stronger effect = lower value 0.98 | locus YJL134W, strain LCB3, stronger effect = lower value 0.998 | locus YJL154C, strain vps35, stronger effect = lower value 0.993 | locus YJL164C, strain tpk1, stronger effect = lower value 0.994 | locus YJL166W, strain qcr8, stronger effect = lower value 0.97 | locus YJL168C, strain set2, stronger effect = lower value 0.988 | locus YJL187C, strain SWE1 (second series), stronger effect = lower value 1.01 | locus YJR043C, strain POL32, stronger effect = lower value 0.993
